Here are results for eight molecules from PubChem BioAssay (NCI).

Experiment in all cases: NCI-60 one-dose screen, 48 h (100 = growth as untreated, 0 = no growth, -100 = all killed)
One experiment relates to HCT-15 colon. As to conditions: 10 µM unless noted.
A further experiment deals with HT29 colon. The conditions noted are these: 10 µM unless noted.
A further experiment concerns SNB-75 CNS. As to conditions: 10 µM unless noted.
For another experiment, the system named is SNB-19 CNS. The conditions noted are these: 10 µM unless noted.
The test system of the next experiment is U251 CNS. The conditions noted are these: 10 µM unless noted.
A further experiment concerns PC-3 prostate. The conditions noted are these: 10 µM unless noted.
For another experiment, the system named is SK-MEL-5 melanoma. As to conditions: 10 µM unless noted.
In another experiment the test system is UACC-62 melanoma. The conditions noted are these: 10 µM unless noted.
In a further experiment the test system is LOX IMVI melanoma. The conditions noted are these: 10 µM unless noted.
The subject of a further experiment is SK-MEL-28 melanoma. As to conditions: 10 µM unless noted.
The next experiment has as its system SK-MEL-2 melanoma. As to conditions: 10 µM unless noted.
In another experiment the test system is EKVX NSCLC. The conditions noted are these: 10 µM.
A further experiment has as its system SN12C renal. The conditions noted are these: 10 µM unless noted.
In the next experiment the test system is UO-31 renal. As to conditions: 10 µM unless noted.
The next experiment relates to TK-10 renal. As to conditions: 10 µM unless noted.
A further experiment concerns ACHN renal. The conditions noted are these: 10 µM unless noted.
For a further experiment, the system named is CAKI-1 renal. As to conditions: 10 µM unless noted.
The test system of a further experiment is A498 renal. As to conditions: 10 µM unless noted.
The test system of the next experiment is CCRF-CEM leukemia. As to conditions: 10 µM.
The subject of the next experiment is MOLT-4 leukemia. As to conditions: 10 µM unless noted.

About 83,000 compounds went through this panel and 20% of them were active in at least one assay; those are over-represented in the sample as a whole.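 Results are percent growth after 48 hours of single-concentration exposure. 100 means growth as in untreated cells, lower positive values show inhibition; negative values down to -100 show cell death.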 A number with no mark means an inactive call. Active and inactive are the calls of the source. How the source made its calls: active means growth percent below 10; inactive means the rest.

On to `COc1cc(-c2c3c(cn2CCN2CCCCC2)-c2oncc2CC3)cc(OC)c1OC`, for which the growth with HCT-15 colon was 98.3%; in the experiment on HT29 colon, 84%; in the experiment on SNB-75 CNS it was 81.4%; in the experiment with SNB-19 CNS it was 99.8%; with U251 CNS, 101%; in the experiment on PC-3 prostate, 89.7%. The growth is 98.3% in the experiment with SK-MEL-5 melanoma; 90.4% with UACC-62 melanoma; 97.7% in the experiment on LOX IMVI melanoma; 100% in the experiment on SK-MEL-28 melanoma; 106% in the experiment on SK-MEL-2 melanoma; 102% in the experiment with EKVX NSCLC. Also, the growth was 101% with SN12C renal; 80.2% in the experiment with UO-31 renal; 100% with TK-10 renal; 89.7% in the experiment with ACHN renal; 87% in the experiment on CAKI-1 renal; 90.9% in the experiment on A498 renal. For the same molecule, the values for the growth with CCRF-CEM leukemia and with MOLT-4 leukemia were 103% and 100%, respectively.
On to `Cc1ccc(C(=O)Nc2ccc(CN3CCN(C)CC3)c(C(F)(F)F)c2)cc1C#Cc1cnc(N)c2ccc(C#N)cc12`, for which the growth in the experiment on HCT-15 colon was 23.2%; in the experiment with HT29 colon it was 10.5%; in the experiment on SNB-75 CNS it was 51.5%; in the experiment with SNB-19 CNS, 63.3%; in the experiment with U251 CNS, 48.9%; in the experiment with PC-3 prostate, 51.7%. Besides, the growth was 13.5% with SK-MEL-5 melanoma; 25.4% in the experiment on UACC-62 melanoma; 21% in the experiment with LOX IMVI melanoma; 12.9% in the experiment on SK-MEL-28 melanoma; 25.1% with SK-MEL-2 melanoma; 53.4% in the experiment with EKVX NSCLC. The growth in the experiment with SN12C renal is 24.1%; in the experiment on UO-31 renal it was 14.3%; with TK-10 renal, 52.7%; in the experiment on ACHN renal it was 9.19% (active); with CAKI-1 renal it was 33.6%; in the experiment with A498 renal, 35.7%. The values for the growth in the experiment with CCRF-CEM leukemia and in the experiment on MOLT-4 leukemia were 7.71% (active) and -8.2% (active), respectively.
Turning to `Nc1cc(N)c2nc(NCCc3ccc(Cl)c(Cl)c3)cnc2c1`, the growth was 90% in the experiment on HCT-15 colon; 41.7% with HT29 colon; 57.9% with SNB-75 CNS; 66% with SNB-19 CNS; 7.5% (active) with U251 CNS; 43.9% in the experiment on PC-3 prostate. For the same molecule, the growth in the experiment with SK-MEL-5 melanoma is 37.2%; with UACC-62 melanoma, 33.7%; in the experiment with LOX IMVI melanoma it was 39.7%; with SK-MEL-28 melanoma it was 104%; with SK-MEL-2 melanoma, 54.9%; in the experiment on EKVX NSCLC it was 28.6%. Besides, the growth in the experiment on SN12C renal is 16.5%; in the experiment on UO-31 renal it was 55.8%; with TK-10 renal it was 98.6%; with ACHN renal it was 62.6%; in the experiment with CAKI-1 renal, 133%; in the experiment on A498 renal, 88.2%. Moreover, the growth with CCRF-CEM leukemia is -63.3% (active); in the experiment with MOLT-4 leukemia it was -69.9% (active).
As to `COc1cc(NC(C)CCCN)c2nccc(C)c2c1OC` (stereo not given), the growth in the experiment on HCT-15 colon was 84.4%; in the experiment on HT29 colon, 57.9%; in the experiment on SNB-75 CNS, 103%; in the experiment on SNB-19 CNS, 97.6%; in the experiment on U251 CNS it was 64.5%; in the experiment with PC-3 prostate it was 72.3%. The growth with SK-MEL-5 melanoma is 86.8%; in the experiment on UACC-62 melanoma, 97.2%; in the experiment on LOX IMVI melanoma it was 58.5%; in the experiment with SK-MEL-28 melanoma, 117%; in the experiment with SK-MEL-2 melanoma it was 95.2%; in the experiment on EKVX NSCLC, 99.4%. Further, the growth in the experiment on SN12C renal is 82%; in the experiment on UO-31 renal, 89.5%; with TK-10 renal it was 114%; in the experiment on ACHN renal, 100%; with CAKI-1 renal, 99.9%; with A498 renal, 83.7%. The growth is 64.8% in the experiment with CCRF-CEM leukemia and 73.1% in the experiment on MOLT-4 leukemia.
As for `c1cc(C2CCCCC2)ccc1OCCCCCCN1CCNCC1`, the growth with HCT-15 colon was -64.5% (active); in the experiment with HT29 colon, 4.38% (active); in the experiment with SNB-75 CNS it was 31.2%; in the experiment on SNB-19 CNS, 57.6%; in the experiment on U251 CNS, -8.72% (active); in the experiment with PC-3 prostate it was 27.5%. Moreover, the growth was 34.4% in the experiment with SK-MEL-5 melanoma; 70.3% with UACC-62 melanoma; -90.5% (active) in the experiment on LOX IMVI melanoma; 60.1% in the experiment on SK-MEL-28 melanoma; 87.8% in the experiment on SK-MEL-2 melanoma; 90.5% in the experiment on EKVX NSCLC. Further, the growth with SN12C renal was 59.1%; in the experiment on UO-31 renal, 56.6%; with TK-10 renal, 57%; in the experiment with ACHN renal, -7.79% (active); in the experiment with CAKI-1 renal, 55.7%; in the experiment with A498 renal it was 61.5%. Moreover, the growth in the experiment with CCRF-CEM leukemia is -51.7% (active); in the experiment on MOLT-4 leukemia, -48.5% (active).
On to `CCn1cc(C(=O)O)c(=O)c2cc(F)c(N3CCN(S(=O)(=O)c4ccc(Cl)cc4)CC3)cc21`, for which the growth in the experiment with HCT-15 colon is 15.7%; in the experiment on HT29 colon it was 7.87% (active); with SNB-75 CNS, 41.8%; in the experiment on SNB-19 CNS, 20.6%; in the experiment on U251 CNS it was 12%; in the experiment on PC-3 prostate, 25.3%. The growth with SK-MEL-5 melanoma is 26.6%; in the experiment with UACC-62 melanoma it was 21.5%; with LOX IMVI melanoma, 19.9%; in the experiment on SK-MEL-28 melanoma, 44.6%; with SK-MEL-2 melanoma, 43.8%; with EKVX NSCLC, 78.1%. For the same molecule, the growth is 11.6% in the experiment on SN12C renal; 51.1% in the experiment on UO-31 renal; 53.6% with TK-10 renal; 28.7% in the experiment with ACHN renal; 43.6% in the experiment on CAKI-1 renal; -6.18% (active) with A498 renal. The growth in the experiment on CCRF-CEM leukemia was -0.845% (active); with MOLT-4 leukemia, 23.6%.
On to `CCOC(=O)NC1=NCC(C)(C)S1`, for which the growth in the experiment with HCT-15 colon was 104%; in the experiment on HT29 colon it was 91.3%; in the experiment on SNB-75 CNS it was 91.2%; in the experiment on SNB-19 CNS it was 98.1%; in the experiment on U251 CNS, 101%; with PC-3 prostate, 93.6%. For the same molecule, the growth in the experiment with SK-MEL-5 melanoma is 98.3%; in the experiment with UACC-62 melanoma it was 93.6%; in the experiment on LOX IMVI melanoma, 94.4%; in the experiment on SK-MEL-28 melanoma, 99.9%; in the experiment on SK-MEL-2 melanoma, 102%; in the experiment with EKVX NSCLC, 98.2%. Further, the growth with SN12C renal was 93.8%; with UO-31 renal, 86.9%; in the experiment on TK-10 renal it was 98.4%; in the experiment with ACHN renal, 107%; with CAKI-1 renal it was 99.7%; with A498 renal, 68.4%. The growth with CCRF-CEM leukemia was 98.4%; in the experiment on MOLT-4 leukemia it was 83.8%.
With `Cc1c(O)c(N=Nc2ccc(C(=O)O)c(O)c2)c2ccccc2c1O`, the growth is 117% with HCT-15 colon; 96.9% in the experiment with HT29 colon; 109% in the experiment on SNB-75 CNS; 105% in the experiment with SNB-19 CNS; 101% with U251 CNS; 77.4% in the experiment on PC-3 prostate. Further, the growth in the experiment with SK-MEL-5 melanoma was 96.1%; in the experiment on UACC-62 melanoma, 92.5%; in the experiment with LOX IMVI melanoma it was 86.4%; with SK-MEL-28 melanoma, 131%; with SK-MEL-2 melanoma, 92.7%; in the experiment with EKVX NSCLC it was 66.4%. Further, the growth with SN12C renal was 96.3%; in the experiment with UO-31 renal, 74.3%; with TK-10 renal it was 116%; in the experiment with ACHN renal, 97.6%; in the experiment with CAKI-1 renal, 84.5%; with A498 renal, 86.3%. Also, the growth with CCRF-CEM leukemia was 112%; in the experiment with MOLT-4 leukemia, 76.6%.
